Screening data as filed in PubChem.
Hits are enriched below; roughly 2.9% of the tested compounds scored in any of these assays.
Rtt109 Vps75: C. albicans Rtt109 histone acetyltransferase inhibition; purified Rtt109/Vps75, ThioGlo CoA-SH fluorescence, 4 h; inhibition, % at 34.9 µM; 330,000 compounds, 0.16% hits;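 active = inhibition of at least 50% in every replicate; inconclusive = best replicate reaches 50% inhibition but some replicates fall short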
ABHD5-PLIN5 inh: ABHD5-PLIN5 protein interaction inhibition; Q00G26+Q8WTS1; Split G. princeps luciferase complementation, luminescence, 4 h; inhibition, % at 4 µM; 360,000 compounds, 0.78% hits;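 active = inhibition above the mean inhibition across every tested compound plus 3 SD, cut at about 22% in these data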
Myeloid diff MLP: compounds promoting myeloid differentiation; 360,000 compounds, 1% hits; calls only at 10 µM; ER-HoxA9 myeloid progenitors, lysozyme-GFP differentiation, flow cytometry; AID 624256;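 active = normalized GFP-positive differentiation at or above the plate's own cutoff, the solvent-only control mean plus 3 SD; inconclusive = no clear call, values can overlap the other calls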;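 note: cells exposed to compound for four days before flow analysis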
HGIII-sPLA2 inh: Inhibits HGIII-sPLA2 liposome hydrolysis, primary screen; Q9NZ20; QFRET BODIPY PC-A2 liposome hydrolysis, fluorescence; inhibition, % at 12.2 µM; 370,000 compounds, 0.56% hits;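 active = inhibition above mean plus 3 SD of compounds lying within the high and low control bounds, cut at about 19% in these data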
Cardio protect: modulators protecting cardiomyocytes from myocardial damage. 360,000 compounds, 0.63% hits. H9c2 cardiomyocytes, H2O2 injury protection, ATPLite, 2 h. protection from H2O2 cell death, % at 20 µM;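 active = compounds giving at least 50% protection of heart cells from peroxide-induced death in the single-dose screen, raw or plate-pattern-corrected value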
DAGLB inhibitor: blocks human DAGLB lipase activity | AID 504411 | HEK293T DAGLB membrane lysate, EnzChek fluorogenic substrate | inhibition, % at 5.17 µM | 340,000 compounds, 0.059% hits | Q8NCG7; in the data active = inhibition above about 34%
Target sequence (Q8NCG7 whole entry, looked up): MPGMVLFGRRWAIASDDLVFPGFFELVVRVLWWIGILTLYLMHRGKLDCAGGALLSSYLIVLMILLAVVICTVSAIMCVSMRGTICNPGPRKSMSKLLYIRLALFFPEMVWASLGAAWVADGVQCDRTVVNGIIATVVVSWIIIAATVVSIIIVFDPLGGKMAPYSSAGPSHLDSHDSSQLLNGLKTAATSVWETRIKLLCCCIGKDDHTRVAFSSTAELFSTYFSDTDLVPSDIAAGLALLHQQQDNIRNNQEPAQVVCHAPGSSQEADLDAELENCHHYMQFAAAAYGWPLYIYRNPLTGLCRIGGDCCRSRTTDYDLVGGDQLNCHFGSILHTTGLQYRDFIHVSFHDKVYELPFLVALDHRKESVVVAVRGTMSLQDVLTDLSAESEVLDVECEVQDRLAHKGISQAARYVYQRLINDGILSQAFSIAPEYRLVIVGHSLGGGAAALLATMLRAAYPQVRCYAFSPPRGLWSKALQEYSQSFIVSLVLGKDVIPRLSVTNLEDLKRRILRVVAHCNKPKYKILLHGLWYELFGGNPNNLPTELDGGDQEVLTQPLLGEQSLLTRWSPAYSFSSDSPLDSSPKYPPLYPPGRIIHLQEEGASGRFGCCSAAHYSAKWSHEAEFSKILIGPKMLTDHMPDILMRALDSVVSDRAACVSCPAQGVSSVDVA
Of the large screens only hits and unclear results are named; the others gave an inactive call.

O=S(=O)(c1ccccc1)N1CCN(c2nc(-c3cccnc3)nc3ccccc23)CC1	Cardio protect 57.9
O=C(NCc1ccco1)c1cccc2c1C(=O)c1ccc(N3CCC(Cc4ccccc4)CC3)cc1S2(=O)=O	none (no result: HGIII-sPLA2 inh)
CCOC(=O)c1c(NC(=O)C(Sc2ccccc2)c2ccccc2)sc(C(=O)N(C)C)c1C (centres undefined)	none
N#C/C(=C\c1ccc(O)c(O)c1)C(=O)c1ccc(O)c(O)c1	Cardio protect 63.9
CC(=O)C1CCC2C3CC=C4CC(SC(=N)N)CCC4(C)C3CCC12C (centres undefined)	HGIII-sPLA2 inh 37
Cc1c(S(=O)(=O)c2ccccn2)c(N)n(Cc2ccccc2Cl)c1C	Myeloid diff MLP active
Cc1ccc(S(=O)(=O)/N=C2\C=C(Nc3ccc(O)cc3)C(=O)c3ccccc32)cc1	DAGLB inhibitor 46 (no result: Myeloid diff MLP, HGIII-sPLA2 inh)
CCOC(=O)C1CCCCN1Cc1ccc(C(F)(F)F)cc1 (centres undefined)	none
O=C(CCSCCc1ccccn1)Nc1ccc(Br)cc1F	none
COc1ccc(-c2nn(-c3ccccc3)cc2/C=C/C(=O)N2CCN(c3ccccn3)CC2)cc1	Cardio protect 68
c1ccc(-c2ccccc2C2Cc3nnccc3CN2)cc1 (centres undefined)	none (no result: Rtt109 Vps75, ABHD5-PLIN5 inh, Myeloid diff MLP, Cardio protect, DAGLB inhibitor)
CCCCCCN1C=C/C(=C\C=C(C#N)C#N)c2ccccc21	Myeloid diff MLP active
CCn1c(SCC(=O)Nc2cccc(NC(C)=O)c2)nnc1-c1ccco1	none
N#Cc1ccc(C(C(=O)NC2CCCCC2)n2c(=O)c(-c3cc4ccccc4[nH]3)nc3ccccc32)cc1 (centres undefined)	Myeloid diff MLP active (no result: Rtt109 Vps75, Cardio protect, DAGLB inhibitor)
Cc1ccc2c(c1C)NC(C(=O)O)C1CC=CC21 (centres undefined)	none (no result: HGIII-sPLA2 inh)
CCOc1ccc(NS(=O)(=O)c2ccc3c(c2)n(C)c(=O)n3C)cc1	none (no result: Rtt109 Vps75)
O=C(C1CC1)N1CCCN(C(=O)C2CC2)CC1	none
O=c1c2ccccc2nc2c3ccccc3c(NCc3ccccn3)nn12	none
O=[N+]([O-])c1ccc(O)c(/C=N/n2c(-c3ccccc3)n[nH]c2=S)c1	none
c1coc(CNc2c3c(nc4ccccc24)CCC3)c1	Myeloid diff MLP active
N=c1c2c(-c3ccccc3)c(-c3ccccc3)n(Cc3ccccc3)c2ncn1CCCn1ccnc1	Myeloid diff MLP active
C/C(=N\NC(=O)c1nnn(-c2nonc2N)c1CSc1ccc(Cl)cc1)c1cccnc1	none
O=C(NCc1n[nH]c(=O)c2ccccc12)C1CC(=O)N(c2ccccc2)C1 (centres undefined)	Cardio protect 67.1
Cc1noc(/C=C/c2ccco2)c1S(=O)(=O)N1CCC(C(=O)N(C)Cc2ccccc2)CC1	none
O=C(Cc1ccccn1)c1ccncc1	none
CCOC(=O)C1(C(C)(C)CC)CC(CSc2nc3ccccc3[nH]2)OC1=O (centres undefined)	none
O=C(NCCc1ccc(F)cc1)c1cccc2c1C(=O)c1ccc(N3CCC(Cc4ccccc4)CC3)cc1S2(=O)=O	Myeloid diff MLP active (no result: HGIII-sPLA2 inh)
Cn1c(=O)[nH]c(=O)c2c1nc(Br)n2Cc1ccccc1Cl	none
Cc1ccc(C)c(Oc2cc(F)nc(N)n2)c1	Myeloid diff MLP active
O=C(Nc1ccc(Nc2cccnc2)cc1)c1c[nH]c2ccccc12	HGIII-sPLA2 inh 25 (no result: Rtt109 Vps75, ABHD5-PLIN5 inh, Myeloid diff MLP, Cardio protect, DAGLB inhibitor)
Cc1onc(-c2ccccc2)c1C(=O)N/N=C/c1cccc(O)c1	none
Cc1cc(=O)[nH]c(N=N/C(=N/Nc2ccccc2C)c2ccccc2)n1	Cardio protect 60
COc1cccc(OC)c1C(=O)Nc1cccc(-c2ccc(N3CCOCC3)nn2)c1	Rtt109 Vps75 51.5
Cc1nc2c(OCCOc3ccccc3)cccn2c1N(C)C(=O)CCC1CCCC1	none (no result: Rtt109 Vps75, DAGLB inhibitor)
CCOC(=O)[C@H]1[C@H]2COc3ccc(Br)cc3[C@@H]2N2C(=O)c3cc(OC)c(OC)cc3NC(=O)[C@@]12C	Cardio protect 50.5
Cc1ccc(C(=O)NNC(=S)NC(=O)c2ccc(Cl)cc2Cl)cc1	Cardio protect 54.5 (no result: Myeloid diff MLP)
COc1ccc(/C=N/NC(=O)c2cccnc2)cc1CSc1nc2ccccc2s1	Cardio protect 58 (no result: Myeloid diff MLP)
Cc1cc2nc3s/c(=C/c4ccc(-c5ccccc5C(=O)O)o4)c(=O)n3c2cc1C	Myeloid diff MLP active
CC(C)C(=O)N1CCCC1(C)C(=O)NCc1ccccn1 (centres undefined)	none (no result: Rtt109 Vps75, DAGLB inhibitor)
CC(NC(=O)C1CCN(S(=O)(=O)c2cccc3cccnc23)CC1)c1ccccc1 (centres undefined)	Myeloid diff MLP active
Cc1c(S(=O)(=O)c2ccccn2)c(N)n(Cc2ccccc2)c1C	none (no result: Rtt109 Vps75, DAGLB inhibitor)
CCCCN(C)CCNC(=O)c1cc2c(-c3ccccc3F)nn(C)c2s1	Myeloid diff MLP active
CCN1C(=O)/C(=C/c2cccs2)S/C1=N\S(=O)(=O)c1ccc(C)cc1	none
CC(=O)N1c2ccccc2N(Cc2ccc(C)cc2C)C(=O)C1(C)C	Myeloid diff MLP active
CS(=O)(=O)N(CC(=O)Nc1ccc(CC#N)cc1)c1ccc(C23CC4CC(CC(C4)C2)C3)cc1	Myeloid diff MLP active
Cc1cc(C(=O)Cn2nnc3ccccc3c2=O)c(C)n1-c1ccccc1F	Myeloid diff MLP active
CCOC(=O)c1c(-c2ccc(-c3ccccc3)cc2)csc1NC(=O)C1C2CCC(O2)C1C(=O)O (centres undefined)	ABHD5-PLIN5 inh 34
COC(=O)[C@]12C[C@H](CC(=O)N3CCCCC3)C(=O)N(Cc3ccco3)C1=C[C@H](C(C)C)O[C@@H]2C1CC1	none (no result: Rtt109 Vps75, ABHD5-PLIN5 inh, Myeloid diff MLP, Cardio protect, DAGLB inhibitor)
COC(=O)C1=CN(c2ccc(F)cc2)C(N)=C(C#N)C1c1ccccc1 (centres undefined)	none (no result: Rtt109 Vps75, Cardio protect, DAGLB inhibitor)
CN(c1ccccc1)S(=O)(=O)c1cccc(NS(=O)(=O)c2cccc(C(=O)O)c2)c1	ABHD5-PLIN5 inh 22
CC(=O)Nc1ccc(N=Cc2c(O)c(C(=O)Nc3ccccc3)cc3ccccc23)cc1	none (no result: Rtt109 Vps75, ABHD5-PLIN5 inh, Myeloid diff MLP, Cardio protect, DAGLB inhibitor)
Cc1ccccc1N=Cc1cc2c(cc1[N+](=O)[O-])OCO2	Cardio protect 62
O=C(NCc1cccc(C(F)(F)F)c1)c1cccc2c1C(=O)c1ccc(N3CCC(Cc4ccccc4)CC3)cc1S2(=O)=O	Myeloid diff MLP active (no result: HGIII-sPLA2 inh)
COc1ccc(CCN2C(=O)CCC2(C)c2nnnn2-c2c(C)cccc2C)cc1OC (centres undefined)	none (no result: Rtt109 Vps75, Cardio protect, DAGLB inhibitor)
CC(C)(C)c1ccc(C(=O)NCCC(=O)NCc2ccc(F)cc2)cc1	none (no result: Rtt109 Vps75)
O=C(Nc1nccs1)C1(C(=O)C2CC2)CC(c2ccccn2)=NO1 (centres undefined)	none (no result: Rtt109 Vps75, ABHD5-PLIN5 inh, Myeloid diff MLP, Cardio protect, DAGLB inhibitor)
CCCCCSc1nc2c(c(=O)[nH]c(=O)n2C)n1C	Myeloid diff MLP active
Cc1ccc(NC(=O)Cn2c(C)cc(C)c(C#N)c2=O)c(Cl)c1	none
O=C(CC1C(=O)NC2CCCCC2N1C(=O)c1ccc(F)cc1)Nc1ccccc1 (centres undefined)	none
CCOC(=O)C1(CC2CCCCO2)CCN(Cc2cn[nH]c2-c2cccc(F)c2)CC1 (centres undefined)	none
